Records with an inconclusive call do not appear. The source holds several records for some structures; these can differ, active in one and inactive in another. Activity calls are given as the source filed them. Unless noted, the call rests on the fitted dose curve; in most records, active means well fitted curve in the direction sought with a large enough effect in the repeat runs; inconclusive means weak or mixed curves; inactive means no such curve, though single readings can be large; an effect the other way counts as inactive or inconclusive. Positions of bridges follow the written chain, without caps; N, C: chain ends. Residues, ends and D or L forms follow the SMILES beside them.

The source of these data is PubChem BioAssay (Tox21).

A short description of assay [1]: qHTS assay for small molecule agonists of the p53 signaling pathway (AID 651631; calls by dose curve; further: nearly all actives have a fitted effect of over 15% in size; further: potency means the concentration at half of the fitted maximal effect). In a few lines: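 Read-out is beta-lactamase FRET fluorescence measured 2 h after substrate addition at room temperature, in HCT-116 cells with a p53 response element-driven reporter exposed to compounds for 16 h at 37 °C.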
On the technique in general: Quantitative high-throughput screening tests each substance at several concentrations.

Assay [2] in a line: qHTS assay for small molecules that induce genotoxicity in human embryonic kidney cells expressing luciferase-tagged ATAD5 (AID 651632). Further: nearly all actives have a fitted effect of over 15% in size. Further: potency means the concentration at half of the fitted maximal effect. In a few lines: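 Increased luciferase signal from ATAD5-tagged reporter cells indicates DNA-damage-driven ATAD5 induction. HEK293T cells are treated for 16 hr at 37C before detection with Amplite.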
Assay [3] in a line: qHTS assay for small molecule agonists of the p53 signaling pathway - cell viability (AID 651633; calls by dose curve; further: nearly all actives have a fitted effect of over 30% in size; further: potency means the concentration at half of the fitted maximal effect). Summed up:
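p53RE-bla cells were treated with compound for 16 hours at 37 C. Cytotoxicity was then measured as CellTiter-Glo luminescence after 30 min at room temperature.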

Assay [4] is described as follows: qHTS assay for small molecules that induce genotoxicity in human embryonic kidney cells expressing luciferase-tagged ATAD5 - cell viability (AID 651634; calls by dose curve; further: nearly all actives have a fitted effect of over 25% in size; further: potency means the concentration at half of the fitted maximal effect). In a few lines:
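Cytotoxicity counterscreen in HEK293T cells bearing an ATAD5-luciferase reporter: live-cell protease activity measured by CellTiter-Fluor fluorescence after 15.5 hr compound exposure.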

The nature of assay [5]: qHTS assay for small molecule disruptors of the mitochondrial membrane potential (AID 720635). Further: potency means the concentration at half of the fitted maximal effect. Summed up:
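HepG2 cells exposed to compound 1 hr at 37C, then Mito-MPS dye 30 min. Ratio read of aggregate (540/590 nm) versus monomer (490/535 nm) fluorescence.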

Assay [6] is described as follows: qHTS assay to test for compound auto fluorescence at 590 nm (red) in HepG2 cells (AID 720674). Summed up: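 Fluorescence at 590 nm emission following 540 nm excitation was recorded from HepG2 wells one hour after compound transfer, with DMSO-only wells as vehicle and Rose Bengal sodium equivalency as the scale.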
Assay [7] is described as follows: qHTS assay to test for compound auto fluorescence at 535 nm (green) in HepG2 cells (AID 720675).
Assay [8] can be described thus: qHTS assay to test for compound auto fluorescence at 460 nm (blue) in HEK293 cells (AID 720678). In a few lines:
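Measured: blue fluorescence (Ex 405/Em 460 nm) of compound-treated HEK293 cells, incubated overnight at 37C with 5% CO2 and scaled to triamterene equivalents.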

Assay [9] is described as follows: qHTS assay to test for compound auto fluorescence at 590 nm (red) in HEK293 cells (AID 720679). Summed up:
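Using HEK293 cells at 2,000 per well, the screen added 23 nL of each compound after cell attachment and incubated overnight (37C, 5% CO2). The plate reader then captured red-label fluorescence, Ex/Em 540/590nm.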

The nature of assay [10]: qHTS assay for small molecule disruptors of the mitochondrial membrane potential - cell viability (AID 720634; calls by dose curve;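 further: human HepG2 liver cancer cells; series mostly up to about 83 µM; nearly all actives have a fitted effect of over 20% in size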). Summed up:
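After overnight attachment at 37 C, HepG2 cells received compound or DMSO vehicle for 1 hr. Viability is then taken from ATP-driven luminescence following a 30 min room-temperature CellTiter-Glo step.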

As to `NCCCC[C@H](NC(=O)[C@@H]1CCCN1C(=O)[C@@H]1CSSC[C@H](NC(=O)CNC(=O)CNC(=O)CN)C(=O)N[C@@H](Cc2ccc(O)cc2)C(=O)N[C@@H](Cc2ccccc2)C(=O)N[C@@H](CCC(N)=O)C(=O)N[C@@H](CC(N)=O)C(=O)N1)C(=O)NCC(N)=O` (H-GGGCYFQNCPKG-NH2; disulfide 4-9), the Potency entry in assay [1], in assay [2], in [3], in assay [4], in [5] and in assay [6] was “inactive” throughout. Moreover, the Potency result in assay [7], in assay [8] and in assay [9] was “inactive” each time.
For `CC(C)CN(C[C@@H](OP(=O)(O)O)[C@H](Cc1ccccc1)NC(=O)O[C@H]1CCOC1)S(=O)(=O)c1ccc(N)cc1`, the Potency entry in assay [1], in [2], in [3], in assay [4], in [5] and in assay [6] was “inactive” in each case. Also, the Potency entry in assay [7], in assay [8] and in assay [9] was “inactive” throughout.
Take `CCC(=O)O[C@H]1CC[C@H]2[C@@H]3CCc4cc(O)ccc4[C@H]3CC[C@]12C`: the values for the Potency in [1] and in [5] were 33.5 µM (active) and 11.9 µM (active), respectively. Also, the Potency result in [2], in assay [4], in [6], in [7], in assay [8] and in assay [9] was “inactive” each time.
On to `CCOC(=O)Nc1ccc2c(c1)N(C(=O)CN(C)C)c1ccccc1CC2`, for which the Potency entry in assay [1], in assay [2], in [3], in assay [4], in assay [6] and in assay [7] was “inactive” throughout. The Potency result in assay [8] and in assay [9] was “inactive” in each case.
Consider `CO[C@H]1C=CO[C@@]2(C)Oc3c(C)c(O)c4c(O)c(c5c(nc6cc(C)ccn65)c4c3C2=O)NC(=O)/C(C)=C\C=C[C@H](C)[C@H](O)[C@@H](C)[C@@H](O)[C@@H](C)[C@H](OC(C)=O)[C@@H]1C`, for which the Potency result in assay [1], in [2], in [3], in assay [10], in assay [6] and in assay [7] was “inactive” throughout. Further, the Potency result in assay [8] and in [9] was “inactive” each time.
As for `NC(=S)N=Nc1ccc(NN=C(N)N)cc1`, the Potency entry in assay [1], in assay [2], in [10], in [6], in assay [7] and in assay [8] was “inactive” each time. For the same molecule, the Potency entry in assay [9] is “inactive”. The Potency was 26.6 µM (active) in assay [4] and 2.98 µM (active) in assay [5].
Take `C#C[C@]1(OC(C)=O)CC[C@H]2[C@@H]3CCC4=CC(=O)CC[C@@H]4[C@H]3CC[C@@]21C`: the Potency result in assay [1], in [2], in assay [3], in assay [10], in assay [5] and in assay [6] was “inactive” throughout. For the same molecule, the Potency result in [7], in assay [8] and in [9] was “inactive” in each case.
As for `O=[N+]([O-])c1ccc(Oc2ccc(N=C=S)cc2)cc1`, the results for the Potency in assay [1] and in assay [5] were 13.3 µM (active) and 5.96 µM (active), respectively. Moreover, the Potency entry in assay [2], in assay [3], in assay [4], in assay [6], in assay [7] and in [8] was “inactive” each time. For the same molecule, the Potency result in [9] is “inactive”.
For the molecule `CN[C@@H]1[C@@H](O)[C@@H](O[C@@H]2[C@@H](O)[C@H](O[C@H]3O[C@H](CN)[C@@H](O)[C@H](O)[C@H]3O)[C@@H](N)C[C@H]2NC(=O)C(O)CN)OC[C@]1(C)O` (some centres undefined), the Potency result in [1], in assay [3], in assay [4], in assay [10], in assay [5] and in assay [6] was “inactive” in each case. Moreover, the Potency result in assay [7], in assay [8] and in assay [9] was “inactive” throughout.
For the molecule `Cc1nnc(C(C)C)n1C1C[C@H]2CC[C@@H](C1)N2CC[C@H](NC(=O)C1CCC(F)(F)CC1)c1ccccc1` (some centres undefined), the Potency entry in assay [1], in [2], in assay [3], in assay [4], in [6] and in assay [7] was “inactive” each time. The Potency result in assay [8] and in [9] was “inactive” throughout.
Consider `CC(=O)O[C@H]1C[C@@]2(C)[C@@H](C[C@@H](O)[C@H]3[C@@]4(C)CC[C@@H](O)[C@@H](C)[C@@H]4CC[C@@]32C)/C1=C(\CCC=C(C)C)C(=O)O`, for which the Potency entry in assay [1], in assay [2], in [3], in assay [4], in assay [10] and in assay [7] was “inactive” in each case. Besides, the Potency entry in assay [8] and in assay [9] was “inactive” each time.
Take `Cc1ncc(COP(=O)(O)O)c(CN)c1O`: the Potency result in [1], in assay [2], in assay [3], in [4], in assay [6] and in assay [7] was “inactive” in each case. For the same molecule, the Potency entry in assay [8] and in [9] was “inactive” in each case.
With `CC(C(=O)O)c1ccc(N2Cc3ccccc3C2=O)cc1` (centres undefined), the Potency result in assay [1], in assay [3], in [4], in [6], in [7] and in assay [8] was “inactive” each time. In addition, the Potency result in assay [9] is “inactive”. Also, in assay [2], the Potency is 596 nM (active).
Take `O=C(O)c1ccc(NC(=O)[C@H](Cc2ccc(O)cc2)NC(=O)c2ccccc2)cc1`: the Potency entry in assay [1], in assay [2], in [4], in assay [10], in assay [5] and in assay [6] was “inactive” each time. The Potency result in [7], in [8] and in assay [9] was “inactive” throughout.
Regarding `O=C(O)CCC/C=C\C[C@@H]1[C@@H](/C=C/[C@@H](O)COc2cccc(C(F)(F)F)c2)[C@H](O)C[C@@H]1O`, the Potency result in assay [2], in assay [3], in [4], in assay [10], in assay [5] and in [6] was “inactive” in each case. Also, the Potency result in [7], in assay [8] and in [9] was “inactive” throughout.
Regarding `CCCCCCCCCCCCCCCCSCC(COC)COP(=O)([O-])OCC[N+](C)(C)C` (centres undefined), the Potency result in assay [1], in assay [3], in assay [4], in assay [10], in assay [6] and in [7] was “inactive” in each case. Also, the Potency entry in assay [8] and in assay [9] was “inactive” throughout.
As for `O=C(O)C1=C(CSc2nnnn2CS(=O)(=O)O)CS[C@@H]2[C@H](NC(=O)[C@H](O)c3ccccc3)C(=O)N12`, the Potency entry in [2], in assay [3], in assay [4], in assay [10], in [5] and in assay [6] was “inactive” throughout. The Potency entry in [7], in assay [8] and in [9] was “inactive” throughout.
For `Cc1cc(/C=C/c2ccc3cc(N(C)C)ccc3[n+]2C)c(C)n1-c1ccccc1`, the Potency in assay [1] is 9.02 µM (active); in [3] it was 5.07 µM (active); in assay [5], 1.43 µM (active). For the same molecule, the Potency entry in assay [10], in [7] and in assay [8] was “inactive” each time.
For `COC(=O)[C@H]1[C@H]2C[C@@H]3c4[nH]c5ccccc5c4CCN3C[C@H]2C[C@@H](OC(=O)c2cc(OC)c(OC)c(OC)c2)[C@@H]1OC`, the Potency entry in assay [2], in assay [4], in [10], in [6], in [7] and in assay [8] was “inactive” in each case. Also, in assay [9], the Potency entry is “inactive”. Also, the Potency in assay [3] is 5.31 µM (active) and inactive; in assay [5], 3.35 µM (active).
In the case of `CC1=C(/C=C/C(C)=C/C=C/C(C)=C/C=C/C=C(C)/C=C/C=C(C)/C=C/C2=C(C)C[C@@H](O)CC2(C)C)C(C)(C)C[C@H](O)C1`, the Potency in assay [1] was 29.8 µM (active). Further, the Potency entry in assay [6], in assay [7], in assay [8] and in assay [9] was “inactive” throughout.
As for `CS(=O)(=O)OCC(O)C(O)COS(C)(=O)=O` (centres undefined), the Potency result in assay [2], in [3], in assay [4], in assay [10], in assay [5] and in [6] was “inactive” each time. The Potency result in assay [7], in assay [8] and in [9] was “inactive” throughout.
